Assay results published in PubChem BioAssay AID651956 (Broad Institute, 2012).
Measured potencies and affinities stand elsewhere. Results filed as inconclusive are left out. A number with no mark means an inactive call.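 The calls were made as follows: active = in every test run, a fitted half-maximal concentration for signal decrease at or below twice the highest tested concentration; inconclusive = runs disagree, flat 30 to 70% decrease, or poor fit; inactive = the rest.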

Assay: miR-122 activators in hepatoma reporter cells, dose response, cell-based, Huh7 psiCHECK-miR122, Renilla luciferase, cherry-picked (AID 651956);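 also: Renilla luciferase from a miR-122 sensor reporter so lower signal means miR-122 activation; 0% = median neutral control wells and -100% = median positive control wells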
Conditions: 48 h; series mostly up to 35 µM; activity change, negative = signal decrease: at the top concentration

Row | SMILES | activity change, negative = signal decrease
1 | Cc1cc(C(=O)Nc2ccc3c(c2)C(=O)N(C)[C@H]2CC[C@H](CC(=O)N[C@@H](C)c4ccccc4)O[C@H]2CO3)no1 | 4.71%
2 | CN1CCN(C(=O)C[C@H]2CC[C@@H]3[C@H](COc4ccc(NC(=O)c5cccs5)cc4C(=O)N3C)O2)CC1 | -16.5%
3 | O=C(C1CCOCC1)N1C[C@H]2[C@@H](c3ccccc31)[C@@H](CO)N2Cc1ccccc1 | -21.2%
4 | CN1C(=O)c2cc(NC(=O)c3ccc4c(c3)OCO4)ccc2OC[C@H]2O[C@H](CC(=O)O)CC[C@@H]21 | 90%
5 | O=C(Nc1ccccc1F)N1[C@H](CO)[C@@H]2c3ccccc3NC[C@@H]21 | -4.24%
6 | CN(C[C@H]1N[C@@H](CO)[C@@H]1c1ccc(C2=CCCC2)cc1)C(=O)c1ccccn1 | 209%
7 | CCCCC(=O)OCC(=O)c1[nH]c(C)c(C(=O)OCC)c1C | -21.6%
8 | COc1cccc(NC(=O)Nc2ccc3c(c2)C(=O)N(C)[C@@H]2CC[C@H](CC(=O)O)O[C@H]2CO3)c1 | -9.26%
9 | CO[C@H]1CN(C)C(=O)c2cc(NC(C)=O)ccc2OC[C@@H](C)N(C(=O)CC2CC2)C[C@H]1C | -10%
10 | CN(C)CCCNC(=O)C[C@H]1CC[C@H]2[C@H](COc3ccc(NC(=O)c4cccc(F)c4)cc3C(=O)N2C)O1 | 55.7%
11 | Cc1ccccc1-c1nc(CN2CCCC(C(=O)NCCCN3CCOCC3)C2)c(C)o1 (stereo not drawn) | -7.02%
12 | COc1cccc(S(=O)(=O)N(C)C[C@@H]2Oc3cc(C4=CCCCC4)ccc3S(=O)(=O)N([C@H](C)CO)C[C@@H]2C)c1 | 258%
13 | O=C(Cn1c(=O)c2ccccc2n(CC(=O)N2CCCCC2)c1=O)N1CCCCC1 | -13.5%
